Molecules are shown by their SMILES. Several values for one entry are separate records, joined by “and”; a condition that tells them apart may be missing. Equal entries are not always repeated. The whole screen tested about 2,200 compounds, of which about 1,200 (55%) were called active. Cut-off not given; nearly all actives show IC50 up to about 92 µM. The set was probably picked from earlier hits. This is one part of the list.

This assay can be described thus: counter assay for TAg ATPase ADP read-out – biochemical, ADP-Hunter, fluorescence, counter-screen (AID 2501).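 Further: purified T antigen ATPase.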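 On inhibition: higher means more inhibition.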 The note with it: series mostly up to 100 µM. (The purpose of a counterscreen is to sort out artefacts and off-target activity.)
Broadly, the IC50 is the point on the concentration scale where inhibition reaches its midpoint. Consider `Oc1cc(O)c2c(c1)OC(c1ccc(O)c(O)c1)C(O)C2` (configuration not stated), for which the half-inhibitory concentration (IC50) was 3.95 µM (active).
As for `Cc1ccc(C(=O)N2CCN3C(=O)c4ccccc4C23c2ccccc2)cc1` (configuration not stated), the IC50 result is “inactive”.
Next, `CCN(CC)c1ccc(NC(=O)CSc2nc3nc(C)cc(C)c3c(=O)[nH]2)cc1`: 6.75 µM (active).
Under `Cc1[nH][nH]c(=O)c1C(c1ccc(-c2cccc(Cl)c2)o1)c1c(C)[nH][nH]c1=O` stands “inactive”; under `COc1cc(/C=N/NC(=O)c2cccc(S(=O)(=O)N3CCCC3)c2)ccc1O`, 4.27 µM (active).
For the molecule `COc1cccc(CN2CCN(Cc3nc(-c4cccs4)oc3C)CC2CCO)c1` (configuration not stated), the IC50 is < 1.56 µM (active).
Next, `O=C(CCN1C(=O)c2ccccc2S1(=O)=O)NCc1ccco1`: “inactive”; `Cc1cc(C)nc(NC(=O)c2ccc(Cl)cc2)n1`: “inactive”.
Under `O=C(CCl)Nc1ccc(N2CCCCCC2)cc1` stands 0.76 µM (active); under `CCOc1ccc(C(=O)CSCC(=O)O)cc1`, “inactive”.
Under `CC(=O)c1sc2nsc(SCCN3CCOCC3)c2c1N` stands 21.3 µM (active).
As to `Cc1cc(C)c(S(=O)(=O)/N=C2/C=C(SCC(=O)O)C(=O)c3ccccc32)cc1C`, the IC50 result is “inactive”.
Next, `O=C(Nc1ccc(O)cc1)c1ccc2c(c1)C(=O)N(N1C(=O)c3ccccc3C1=O)C2=O`: 6.05 µM (active).
Next, `C=CCOc1ccccc1CNc1ccc2[nH]c(=O)[nH]c2c1`: 5.14 µM (active); `COC1=C/C(=C/c2c(N)n3nc(CC(=O)N4CCCCC4)sc3nc2=O)C=CC1=O`: 7.89 µM (active); `CCN(CC)c1ccc(/C=N/N2CCOCC2)cc1`: 4.08 µM (active).
Next, `Cc1nn(-c2ccc(Cl)cc2)c2[nH]c(=O)c(CNCc3ccc4c(c3)OCO4)cc12`: “inactive”; `O=C(O)c1ccc(-c2ccc(O)c(F)c2)cc1`: 7.49 µM (active); `CN1\C(=C/C=C/C=C/C=[N+](C)C)C(C)(C)c2ccccc21`: 12.3 µM (active).
Take `Cc1cc(-c2nnc(SCc3ccccn3)o2)no1`: the IC50 result was “inactive”.
Under `COC(=O)CCC(=O)OC1(C)C(=O)C=C2C=C3CCCN3C=C2C1=O` (configuration not stated) stands “inactive”; under `O=c1nc2s/c(=C\c3ccco3)c(=O)n2nc1Cc1ccccc1`, “inactive”.
Regarding `Cc1ccc(NC(=O)COc2ccc(C3SCCS3)cc2)cc1`, the IC50 result is “inactive”.
Next, `Cc1ccc(C)n1Cc1ccc(C(=O)O)cc1`: “inactive”; `CCOc1cc(/C=C2\NC(=S)N(c3c(C)n(C)n(-c4ccccc4)c3=O)C2=O)ccc1O`: 3.07 µM (active); `CC1(C)Nc2ccc(O)cc2-c2c1ssc2=S`: 14.6 µM (active).
Next, `Cc1ccc(NC(NC(=O)Cc2ccccc2)C(Cl)(Cl)Cl)cc1` (configuration not stated): “inactive”; `O=C1C(=Cc2ccc(Br)o2)C(=O)c2ccccc21`: “inactive”.
Under `C[C@]12CC[C@@H]3c4cc(O)c(O)cc4CC[C@H]3[C@@H]1CC[C@@H]2O` stands “inactive”.
As for `Cc1cc2cc3c(N)[nH]nc3nc2cc1C`, the IC50 was 6.68 µM (active).
Next, `Cc1nnc(C)c2c(C)n(-c3ccc4ncccc4c3)c(C)c12`: “inactive”.
Turning to `O=C(Nc1ccc(Cl)c(Cl)c1)Oc1ccc(NC(=O)c2ccco2)cc1`, the IC50 is 23.2 µM (active).
Under `O=[N+]([O-])c1cc(CN2CCCC2)c2cccnc2c1O` stands “inactive”; under `COc1cc(/C=N/NC(=O)c2nc(C)cc(C)n2)ccc1O`, 2.74 µM (active); under `O=C(CCc1nnc(C2(c3ccc(Cl)cc3)CCC2)o1)N1CCCC(O)C1` (configuration not stated), “inactive”.
Turning to `Cc1ccc2c(c1)C1C=CCC1C(C(=O)O)N2` (configuration not stated), the IC50 result was “inactive”.
Next, `Oc1ccc(NC(=S)Nc2ccccc2)cc1`: 4.74 µM (active) and 4.32 µM (active).
Under `CC(/C=N/n1c(-c2n[nH]c3c2CCC3)n[nH]c1=S)=C\c1ccco1` stands 49 µM (active); under `CCN(CC)c1ccc(NC(=O)c2ccccc2F)cc1`, 4.71 µM (active).
Under `O=C1CC(=O)N(Cc2ccco2)C(=O)N1` stands “inactive”; under `O=C(C1CC1)N1CCN(c2ccc(O)cc2)CC1`, 3.4 µM (active).
On to `COCCN=C1Sc2nc3c(C)cccc3cc2CN1Cc1ccco1`, for which the IC50 is 13.7 µM (active).
Next, `COc1ccc(N2CCC(CNC(=O)Nc3ccccc3)C2)cc1` (configuration not stated): 8.01 µM (active); `CCCC1=NN2C(=N)/C(=C\c3ccc(SCc4ccco4)o3)C(=O)N=C2S1`: “inactive”; `On1ccccc1=S`: “inactive”.
Next, `COc1cc(/C=N/Nc2ccccn2)ccc1O`: 8.27 µM (active); `CCOc1c(Br)cc(CNc2ccc(N3CCN(C(C)=O)CC3)cc2)cc1OC`: 7.66 µM (active); `CCOc1cc(/C=N/NC(=O)Nc2ccccc2)ccc1O`: 9.13 µM (active).
In the case of `CC(OC(=O)c1ccccc1C(=O)N(C)c1ccccc1)C(=O)Nc1ccc(C(N)=O)cc1` (configuration not stated), the IC50 entry was “inactive”.
Under `COc1ccccc1C(NC(C)=O)c1c(O)ccc2ccc(O)cc12` (configuration not stated) stands “inactive”; under `CCOc1ccc(NCc2cccn2-c2nnc(N3CCC(C(=O)NCCCN4CCCCC4CC)CC3)s2)cc1` (configuration not stated), 5.76 µM (active); under `Oc1ccc(-c2csc(Nc3ccccn3)n2)cc1O`, 11.2 µM (active).
